ATXN viability: Viability Counterscreen for Primary qHTS for Inhibitors of ATXN expression | S2 cells (HEK-293 line with an ATXN2-luciferase reporter) viability, CellTiter-Fluor protease fluorescence, 24 h | Potency, µM (top dose mostly 56.7 µM), actives largely listed as cytotoxic | hit rate 0.49% among 400,000; also: potency is read from the fitted curve at half-maximal effect; nearly all actives have a fitted effect of over 40% in size
USP2a inh: qHTS Assay for Inhibitors of Ubiquitin-specific Protease USP2a Using CHOP2 as the Reporter; Ubiquitin carboxyl-terminal hydrolase 2 (Homo sapiens), O75604; Potency, µM (highest dose often 38.3 µM), inactives show at the top dose activity change, negative = inhibition, hits mostly inhibitors; USP2 core, Ub-CHOP2 coupled fluorogenic reporter, 485/531; hit rate 0.01% among 330,000;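 also: potency is read from the fitted curve at half-maximal effect; plate controls were DMSO wells for no effect and full inhibition by NEM control for full effect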
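Deubiquitinase activity read as fluorescence (485/531 nm) after Ub-CHOP2 cleavage activates the enterokinase reporter on its substrate; USP2 core 10nM, Ub-CHOP2 and substrate 25nM each, 30min compound preincubation then 60min RT; data normalized to NEM, curves fitted.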
ATXN2 expr inh: Primary qHTS for Inhibitors of ATXN expression. AID 1745845, 2022. Potency, µM (titrated, usually from 57 µM), for inactives: at the highest dose activity change, negative = inhibition, actives largely listed as inhibitors. hit rate 0.72% among 360,000. HEK-293 ATXN2-luciferase reporter, luminescence, 24 h; also: potency is read from the fitted curve at half-maximal effect; % is scaled to controls: 0 for no effect and ±100 for the full control effect; nearly all actives have a fitted effect of over 55% in size
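qHTS (up to 57 uM final) was run with 24 h compound exposure of reporter cells at 37 °C. Each well was multiplexed: SteadyGlo luminescence measured ATXN2-luciferase expression after a fluorogenic Gly-Phe-AFC viability readout (25 uM final).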
IL1B secr inh: qHTS for Inhibitors of Inflammasome Signaling: IL-1-beta AlphaLISA Primary Screen. THP-1 LPS/ATP IL-1B secretion, AlphaLISA, 16 h; stronger effect = lower value. activity change, % at 57.5 µM. hit rate 4.7% among 360,000. AID 743279, 2014; in the data active = activity change below about -50%; inconclusive = mostly about -30% to -49%; also: % is scaled to controls: 0 for no effect and ±100 for the full control effect
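THP-1 cells pretreated 1 hr with compounds (up to 57.5 uM final), then stimulated with LPS (250 ng/mL final) plus ATP (1.25 mM final); secreted IL-1B measured by AlphaLISA after 16 hr, decreased signal indicating inhibition.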
USP1 inh: Inhibitors of USP1/UAF1: Primary Screen; Ubiquitin carboxyl-terminal hydrolase 1 (Homo sapiens), O94782; recombinant USP1/UAF1, Ub-Rhodamine cleavage fluorescence; Potency, µM (top dose mostly 57.1 µM), without a hit: at the top dose activity change, negative = inhibition, actives largely listed as inhibitors; hit rate 0.23% among 390,000; AID 743255, 2014; also: potency is read from the fitted curve at half-maximal effect; % is scaled to controls: 0 for no effect and ±100 for the full control effect; nearly all actives have a fitted effect of over 60% in size
Target sequence (O94782 whole entry, looked up): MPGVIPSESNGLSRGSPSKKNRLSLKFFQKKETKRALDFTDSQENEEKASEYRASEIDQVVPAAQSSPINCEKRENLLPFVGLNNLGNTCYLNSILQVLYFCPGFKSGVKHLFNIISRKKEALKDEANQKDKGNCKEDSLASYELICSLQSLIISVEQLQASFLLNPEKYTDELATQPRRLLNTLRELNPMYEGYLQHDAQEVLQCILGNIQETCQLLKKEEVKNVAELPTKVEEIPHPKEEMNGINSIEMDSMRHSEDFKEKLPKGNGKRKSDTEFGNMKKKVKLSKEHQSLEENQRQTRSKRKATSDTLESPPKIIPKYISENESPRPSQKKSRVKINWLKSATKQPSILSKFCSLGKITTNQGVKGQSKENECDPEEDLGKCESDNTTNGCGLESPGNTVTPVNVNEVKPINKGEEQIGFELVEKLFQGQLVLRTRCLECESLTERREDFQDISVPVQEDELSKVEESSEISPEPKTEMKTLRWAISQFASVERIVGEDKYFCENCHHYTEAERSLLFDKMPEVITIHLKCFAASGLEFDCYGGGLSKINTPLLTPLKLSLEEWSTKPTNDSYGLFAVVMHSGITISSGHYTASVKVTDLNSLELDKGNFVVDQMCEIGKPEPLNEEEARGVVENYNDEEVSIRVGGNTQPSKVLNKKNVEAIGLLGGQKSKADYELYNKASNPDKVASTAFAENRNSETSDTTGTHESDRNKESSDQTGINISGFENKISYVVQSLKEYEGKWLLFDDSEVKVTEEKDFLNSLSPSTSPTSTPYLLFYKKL
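USP1/UAF1 complex (1 nM) preincubated 15 min at room temperature with compound, then Ub-Rho substrate (150 nM final) added. Kinetic fluorescence at 480/540 nm over 6 reads at 60 s intervals; 50 mM HEPES pH 7.8, 0.5 mM EDTA, 0.1 mg/ml BSA, 1 mM TCEP, 0.01% Tween-20.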
The depositor's hits bear a star; i = inactive; ? = inconclusive; / = no result given; [ ] = dose if it differs, or a comment. Only some compounds are listed: those with a hit (about 4.8% of all), similar ones and a draw of the others. Unless noted, calls follow the shape of the dose curve; as a rule, active = well fitted curve in the direction sought with a large enough effect; inconclusive = small, poorly fitted or top-dose-only effect, or another doubt; inactive = no such curve, though single readings can be large; an effect the other way counts as inactive or inconclusive.

SMILES	ATXN viability	USP2a inh	ATXN2 expr inh	IL1B secr inh	USP1 inh
COC(=O)[C@@]12C[C@@H](CC(=O)N3CCC(c4ccccc4)CC3)C(=O)N(Cc3ccco3)C1=CCC(C)(C)C2	/	/	/	-8.2	/
COc1ccc(NC(=O)Nc2cnccn2)c(OC)c1	i	-8.0%	21.4%	-23.1	-19.6%
CC(=O)NC(c1cccs1)c1cc(F)c2cccnc2c1O (stereo not drawn)	3.98µM*	-2.5%	?	/	/
Cc1ccc(-c2nnc(N3CCN(CCO)CC3)c3ccccc23)cc1	i	3.8%	-14.1%	?	-5.5%
Cc1[nH]c2ccc(F)cc2c1CCN(Cc1ccncc1)C(=S)Nc1ccccc1	i	0.4%	-27.9%	-69.5*	-2.5%
COc1ccc(-c2c3c(=O)n(C)c(=O)n(C)c3cn2C2CCCCC2)cc1	?	-2.7%	-6.9%	-53.8*	-23.8%
O=C1NC[C@H](Cc2ccccc2)N(C[C@@H]2CCCN2C[C@H](Cc2ccc(O)cc2)N2C[C@H](Cc3ccc(O)cc3)N(CCc3ccccc3)C(=O)C2=O)C1=O	i	/	6.7%	-19.6	/
CC(C)C[C@H](NC(=O)c1[nH]cnc1C(=O)Nc1ccc(Cl)cc1)C(=O)OC(C)(C)C	28.2µM*	1.8%	?	?	-13.1%
CCCC(=O)NC(c1cccc([N+](=O)[O-])c1)c1ccc2cccnc2c1O (stereo not drawn)	?	/	/	58.1	-13.7%
O=S(=O)(NCCN1CCN(S(=O)(=O)c2ccccc2F)CC1)c1ccccc1F	i	-5.3%	6.6%	11.2	-9.2%
Cc1ccc(Nc2nc(N)nc(CN3CCN(Cc4ccc5c(c4)OCO5)CC3)n2)cc1C	i	0.2%	-27.1%	-73.7*	-7.9%
CCCn1c(=O)c2sccc2n2c(CCCC(=O)Nc3ccccc3OCC)nnc12	?	/	8.4%	/	?
CC1CC(C)CN(C(=O)COC(=O)c2cc(S(=O)(=O)N3CCOCC3)ccc2F)C1 (stereo not drawn)	i	0.3%	-0.7%	-87.8*	-13.9%
FC(F)(F)c1cccc(NC(=S)NCc2ccc(Cl)cc2)c1	/	-2.8%	?	-155.0*	-11.8%
CCC(/C=C1\Sc2ccc(OC)cc2N1CCO)=C\c1sc2ccc(OC)cc2[n+]1CCO	/	2.5%	?	-113.2*	-5.2%
COc1ccc(CNC2CCCc3ccccc32)c(OC)c1 (stereo not drawn)	i	-0.2%	-10.5%	-50.1*	-15.3%
COc1cc(NS(=O)(=O)c2cc3c(cc2C)n(C)c(=O)c(=O)n3C)cc(OC)c1	i	/	3.7%	/	?
O=C(NCc1nnnn1-c1ccc(F)cc1)c1ccc([N+](=O)[O-])o1	i	0.3%	20.7%	-96.9*	-16.9%
CCOc1ccc(N(C)S(=O)(=O)c2ccc(C)c(C(=O)N3CCN(Cc4ccc5c(c4)OCO5)CC3)c2)cc1	?	-1.7%	?	-88.6*	-23.6%
COc1cc(NS(=O)(=O)c2ccc3c(c2)CCCN3C(C)=O)cc(OC)c1OC	/	/	/	/	-10.0%
COc1ccc(NC(=S)N2CCN(C(c3ccccc3)c3ccccc3)CC2)c(OC)c1	i	-7.6%	-48.2%	-59.4*	-17.9%
Oc1ccc(/C=N/N2CCN(C3c4ccccc4-c4ccccc43)CC2)cc1	i	-1.0%	9.4%	-64.1*	-0.6%
Cn1ccc2c(/C=C/c3ccc(F)cc3)cc3c(c21)C1CCC3O1 (stereo not drawn)	i	/	-28.2%	14.0	/
O=C1NC[C@H](CC2CCCCC2)N(CCC23CC4CC(CC(C4)C2)C3)C1=O	i	/	-1.5%	-2.1	/
O=C(COc1ccccc1)N1CCN=C1SCc1cccnc1	i	-0.1%	-9.7%	-1.4	-15.2%
SMILES	ATXN viability	USP2a inh	ATXN2 expr inh	IL1B secr inh	USP1 inh
CNC(=O)c1cc(Nc2nnc(-c3ccc(C)c(S(N)(=O)=O)c3)c3ccccc23)ccc1OC	i	0.4%	-29.8%	-73.8*	-6.7%
CN(C)S(=O)(=O)c1cccc(NC(=O)CSc2nc3c(cc2C#N)C(=O)CC(C)(C)C3)c1	i	3.2%	-38.5%	-58.4*	1.0%
COc1ccc(C2C3=C(CC(C)(C)CC3=O)Nc3cc4c(cc32)OCO4)cc1 (stereo not drawn)	?	-1.3%	-3.3%	-60.0*	-23.7%
O=c1c2c(-c3cccs3)csc2ncn1-c1ccc(Br)cc1	i	-0.2%	-4.1%	-20.1	-1.6%
Cc1ccc(S(=O)(=O)N2C[C@H]3C(=O)C[C@@H](c4ccccc4)N(S(=O)(=O)c4ccccc4[N+](=O)[O-])[C@H]3C[C@H]2c2ccccc2)cc1	i	/	-10.0%	0.2	/
Cc1ccc2nc(SCC(=O)N3CCCc4ccccc43)nc(=O)n2c1	i	/	4.4%	-14.0	0.7%
Cc1ccnc(NC(=O)/C=C/c2ccccc2Cl)c1	i	0.0%	72.0%[11.3 µM]	-68.5*	-3.3%
NC(=O)c1c(N)[nH]c(C(=O)c2ccccc2)c1-c1ccccc1Br	i	/	19.4%	26.2	/
COc1ccc2c(c1)-c1nc(-n3ncc(C(=O)NCC4CCCN(C)C4)c3C3CC3)ncc1CC2 (stereo not drawn)	i	/	/	/	/
CN(C)S(=O)(=O)c1ccc(-c2csc(N/N=C/c3ccco3)n2)cc1	?	-0.4%	?	-94.3*	-4.5%
CCOC(=O)Cn1c(=O)n(CC2CCCO2)c2nc(-c3ccc(C(C)C)cc3)nc(C(N)=O)c21 (stereo not drawn)	i	/	-4.5%	/	-15.7%
CC(=O)Nc1ccc2nc(SCCOc3ccccc3Cl)sc2c1	i	/	-32.4%	/	-9.2%
O=C(CCl)Nc1c2c(nn1-c1ccccc1)CSC2	?	-0.8%	?	-96.5*	-8.3%
Cc1ccc(C(=O)OCn2ncc(Cl)c(Cl)c2=O)cc1	/	-1.9%	?	-99.1*	-31.1%
COc1ccc(C(CNC(=O)c2ccc(-c3ccccc3Cl)o2)N2CCOCC2)cc1 (stereo not drawn)	i	0.1%	-0.8%	-76.3*	-23.1%
O=C(Cc1nc2ccccc2[nH]1)N1CCC(n2c(C3CCC3)nc3cccnc32)CC1	i	/	/	/	/
Nc1c(Cl)c(Cl)nc(C(=O)OCC(=O)N2CCCC2=O)c1Cl	i	-0.4%	5.5%	13.0	-19.8%
O=C(NN1C(=O)c2ccccc2NC1c1ccc([N+](=O)[O-])o1)c1ccccc1 (stereo not drawn)	i	-0.4%	-0.7%	-76.3*	-6.2%
NC(c1csc(Nc2cc(NCCCO)ncn2)n1)c1ccccc1Cl (stereo not drawn)	i	/	-21.0%	-55.9*	/
CCCCNC(=O)/C(C#N)=C/c1ccc(F)cc1F	i	0.9%	/	-89.9*	-8.2%
COc1ccc(C(CNC(=O)c2ccc(OCc3ccccc3)cc2)N2CCOCC2)cc1 (stereo not drawn)	?	3.1%	-17.9%	-21.2	-21.6%
